# S1P2 agonist: activates the human S1P2 receptor; 0.46% of 97,000 active; activation, % at 4.5 µM; S1P2-expressing cell line, agonist reporter read-out; AID 729; O95136; in the data active = activation above about 16%
# GALR2 antag: antagonists of human galanin receptor 2 (GALR2) | 0.39% of 140,000 active | O43603 | GALR2-expressing cells, antagonist mode | inhibition, % at 4 µM; in the data active = inhibition above about 27%;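 also: cells stimulated with galanin 1-16 at roughly its EC80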
# Target sequence (O43603 whole entry, looked up): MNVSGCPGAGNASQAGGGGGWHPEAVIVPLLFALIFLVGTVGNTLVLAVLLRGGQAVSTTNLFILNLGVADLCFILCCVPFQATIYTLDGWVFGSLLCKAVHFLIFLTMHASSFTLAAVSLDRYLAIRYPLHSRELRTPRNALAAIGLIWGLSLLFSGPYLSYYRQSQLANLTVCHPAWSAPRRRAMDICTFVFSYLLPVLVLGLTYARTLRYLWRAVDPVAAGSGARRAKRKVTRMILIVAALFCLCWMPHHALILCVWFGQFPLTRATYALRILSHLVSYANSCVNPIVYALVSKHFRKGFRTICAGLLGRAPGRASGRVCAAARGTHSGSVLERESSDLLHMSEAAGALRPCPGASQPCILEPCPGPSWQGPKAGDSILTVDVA
# GALR2 ag: activates the human galanin receptor 2; O43603; GALR2-expressing cells, agonist activation read-out; activation, % (test concentration not listed); 0.48% of 140,000 active; AID 803; in the data active = activation above about 5%, passing the limit was not always enough
# S1P2 blocker: blocks the human S1P2 receptor | cell-based S1P2 antagonist assay, inhibition at 5 uM | inhibition, % at 5 µM | 0.21% of 97,000 active | O95136; in the data active = inhibition above about 45%;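 also: CRE beta-lactamase reporter cells expressing human S1P2 stimulated with S1P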
# Hits are given with their value; i = inactive; nt = no result shown. Only some compounds are listed: those with a hit (about 1.2% of all), similar ones and a draw of the others.
SMILES,S1P2 agonist,GALR2 antag,GALR2 ag,S1P2 blocker
CN1C(=O)CSc2ccc(NC(=O)Nc3ccccn3)cc21,i,i,i,51.5
Cc1cccc(C)c1C(OCCN(C)C)C1CCCCC1 (stereo not given),nt,i,i,nt
CCCN(CCC)c1nc(N)c(C#N)c(CC#N)c1C#N,16,i,i,i
COC(=O)/C(=C/Nc1ccccc1)[N+](=O)[O-],i,i,i,i
COc1ccc(Nc2nc(N3CCCCC3)c3ccccc3n2)cc1,i,i,i,56
COc1ccccc1C(=O)N1CCN(c2cccc(Cl)c2)CC1,i,i,i,i
CCOC(=O)C1=C(C)Nc2sc(C(=O)c3ccc(C)cc3)c(N)c2C1c1ccc(C(=O)OC)cc1 (stereo not given),nt,i,5.5,nt
CCCCN1C=C(C(=O)OC)C(c2ccccc2C(F)(F)F)C(C(=O)OC)=C1,19,i,i,i
O=C(Nc1cccc(O)c1)c1cnn2cccnc12,i,i,i,i
Cc1cc(/C=C(\C#N)c2nc3ccccc3[nH]2)c(C)n1C,nt,i,i,nt
Cc1ccccc1-n1c(SCc2cc(=O)n3ccccc3n2)nc2[nH]ncc2c1=O,24,i,i,i
CCOC(=O)C1=C(C)NC(SCC(=O)Nc2nc(C)cs2)=C(C#N)C1c1cccs1 (stereo not given),19.8,i,21.8,i
COc1ccc(N=c2oc3cc(O)ccc3cc2C(=O)NCC2CCCO2)c(OC)c1 (stereo not given),37,i,68,i
O=C(NNC(=O)c1cc(-c2ccccc2)n(-c2ccccc2)n1)c1cccc([N+](=O)[O-])c1,nt,i,i,nt
COc1cc2c(cc1OC)C(C(=O)NC1CC1)C1c3ccccc3CCN1C2=O (stereo not given),i,i,i,i
CCOc1ccc(C(O)C(CN2CCOCC2)c2ccccc2)cc1 (stereo not given),i,i,i,i
Cc1cc(=O)n2nc(-c3ccc(C(F)(F)F)cc3)sc2n1,i,i,i,i
COc1ccc2nc(SCc3nc(N)nc(Nc4ccccc4)n3)[nH]c2c1,16.8,i,i,i
O=c1ccn(-c2cccc(C(F)(F)F)c2)nc1-c1ccn(-c2ccccc2F)n1,18.6,i,i,i
CCOc1ccccc1N1CCN(c2nc(N)c(C#N)c(CC#N)c2C#N)CC1,i,i,i,i
C=CCn1c(N)cc(=O)nc1SCC(=O)Nc1ccccc1,80.4,i,i,i
O=C(Nc1ccc2c(c1)OCO2)c1cnn2cccnc12,i,i,374,i
CCN(CC)c1ccc2c(Cl)c(Br)c(=O)oc2c1,i,76,i,103
Cc1nn(-c2nc3ccccc3s2)c(N)c1-c1ccc(Cl)cc1,i,i,i,i
CC(=O)c1cccc(NS(=O)(=O)c2ccc(N/C=C/C(=O)c3ccc(F)cc3)cc2)c1,nt,i,i,nt
SMILES,S1P2 agonist,GALR2 antag,GALR2 ag,S1P2 blocker
CCCCN1C(=O)Cc2c1nc(N)c1c(N)nc(N(CCC)CCC)c(C#N)c21,i,i,i,i
C/C(=N\NC(=O)c1cccc(F)c1)c1ccc(Br)s1,i,i,i,i
COc1ccc(OC)c(/C=N/NC(=O)c2ccc(Cn3cc([N+](=O)[O-])cn3)o2)c1,nt,i,i,nt
Cc1cc(C)n2nc(SCc3cc(=O)n4ccccc4n3)nc2n1,20,i,i,i
Cc1cc(N2CCN(c3ccccc3)CC2)n2nnnc2n1,nt,i,i,nt
CC(C)CCNC(=O)CNC(=S)N(Cc1ccccc1)Cc1cccnc1,nt,i,i,nt
COc1ccc(/C=N/OCC(=O)Nc2nc3ccccc3s2)cc1,nt,i,i,nt
O=C(Nc1ccc(-c2nc3ccc(NC(=O)c4cccs4)cc3[nH]2)cc1)c1cccs1,i,28,i,i
COC(=O)c1cc2c(ccn2-c2ccc(F)cc2)n1C(C)C,i,i,i,i
CC(C)c1nc2sc3c(NCc4ccco4)ncnc3c2c2c1COC(C)(C)C2,20,i,i,i
COCCn1c(=NC(=O)c2nc3ccccc3s2)sc2cc(S(C)(=O)=O)ccc21,nt,i,i,nt
CCn1c(SCc2nc3ccccc3c(=O)[nH]2)nc2ccccc2c1=O,i,i,i,i
COc1ccccc1C1CC(c2cccs2)=Nc2ccccc2S1 (stereo not given),i,i,i,i
CCN1C(=C2C(=O)c3ccccc3C2=O)C=Cc2ccccc21,i,i,i,i
O=C(Nc1ccc(S(=O)(=O)N2CCCCC2)cc1)c1ccc(CN2CCc3ccccc3C2)cc1,i,i,i,52
Cc1ccc2c(CSc3nc4nc(C)cc(C)n4n3)cc(=O)oc2c1,i,i,i,i
NC(=O)COC(=O)CNC(=O)c1ccc(Cl)cc1,i,i,i,i
CC(C)c1ccc(/C=C(\c2nc3ccccc3[nH]2)S(=O)(=O)c2ccccc2)cc1,nt,i,i,nt
Cn1c(=N)c(S(=O)(=O)c2ccccc2)cc2c(=O)n3ccccc3nc21,21.5,i,i,i
O=S(=O)(c1ccccc1)n1ccc2cccnc21,i,i,i,i
Cc1cc(C)n2nc(SCC(=O)c3ccccc3)nc2n1,i,i,i,i
COc1ccc(C(=O)NN(C)c2nc(-c3ccccc3)nnc2C(F)(F)F)cc1,i,i,i,i
COc1cccc(N2CCN(c3ncnc4c3cnn4-c3ccc(C)cc3C)CC2)c1,i,i,i,66
CCOC(=O)N1CCN(C(=O)c2cccc(OC)c2OC)CC1,i,i,i,i
COc1cc(NC(=O)COC(=O)Cc2ccc(-c3ccccc3)cc2)cc(OC)c1,nt,i,i,nt
SMILES,S1P2 agonist,GALR2 antag,GALR2 ag,S1P2 blocker
O=C(CSc1nnc2ccccn12)Nc1cccc(-c2nc3ccccc3s2)c1,nt,i,5.7,nt
O=C(Cn1c(COc2ccccc2)nc2ccccc21)Nc1cc(Cl)cc(Cl)c1,nt,i,i,nt
Nc1nonc1C(=O)NCCNS(=O)(=O)c1ccc(Br)cc1,i,i,i,i
CCc1ccc2[nH]c3nc(SCC(=O)NNC(=O)c4ccc(C(C)(C)C)cc4)nnc3c2c1,17,i,i,i
C=CCSc1nc2ccccc2n1C(=O)/C=C/c1cc(OC)c(OC)c(OC)c1,i,i,i,54
COc1ccc(S(=O)(=O)NCC(c2cccnc2)N2CCN(c3ccccc3OC)CC2)cc1C (stereo not given),i,i,i,i
CCOc1cccc(Nc2cc3n(c(=O)n2)CCc2cc(OC)c(OC)cc2-3)c1,29,i,i,i
COCCCn1c(SCc2nc3ccccc3c(=O)[nH]2)nc2ccccc2c1=O,23.1,i,i,i
COCCn1c(=NC(C)=O)sc2cc([N+](=O)[O-])ccc21,nt,i,6.2,nt
Cc1ccc(N=c2oc3cc(O)ccc3cc2C(N)=O)cc1,17,i,42,i
CCOc1ccc(NC(=O)CC2C(=O)N(C)C(=S)N2Cc2ccc3c(c2)OCO3)cc1 (stereo not given),i,i,i,i
CCOc1cccc(OCCCCn2ccnc2)c1,82.8,i,i,i
Nc1nnc(SCC(=O)NN2C(=O)NC3(CCCCC3)C2=O)s1,nt,i,i,nt
CCOC(=O)c1c(C)n(C)c2cc(-c3ccc(C)cc3)c(O)cc12,nt,i,5.3,nt
CC(/C=C/c1ccccc1)=N\NC(=O)Cn1nc(C)cc1C,nt,i,i,nt
Cc1cc(/C=C(/C#N)c2nc3ccccc3[nH]2)c(C)n1-c1cccc([N+](=O)[O-])c1,30.2,i,i,i
Cc1noc(C)c1COC(=O)Cc1ccc(Cl)c(Cl)c1,i,i,i,i
NC(=O)C(c1ccc(Cl)cc1Cl)c1ncc(C(F)(F)F)cc1Cl (stereo not given),i,i,i,i
CCCn1c(=N)c(C#N)cc2c(=O)n3ccccc3nc21,nt,i,i,nt
CCOC(=O)c1sc2nc(C3CC3)cc(-c3ccc(F)cc3)c2c1N,38,i,i,i
COc1ccc(C(C(=O)OC(C)CN(C)C)c2ccccc2)cc1 (stereo not given),i,i,i,i

# Screening data (PubChem)
